IDE cell inh: inhibitors of human insulin-degrading enzyme in cells; P14735; HEK cells, FAbetaB cleavage, fluorescence polarization; inhibition, % at 5.59 µM; 320,000 compounds, 0.41% hits;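 active = percent inhibition above the average of all tested compounds plus 3 SD, set per screening campaign, cut at about 16% in these data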;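 also: IDE supplied by intact live HEK cells; FP after avidin binding of uncleaved biotin substrate so inhibition keeps polarization high; 0% = DMSO wells and 100% = 60 µM reference IDE inhibitor Ii1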
Target sequence (P14735 whole entry, looked up): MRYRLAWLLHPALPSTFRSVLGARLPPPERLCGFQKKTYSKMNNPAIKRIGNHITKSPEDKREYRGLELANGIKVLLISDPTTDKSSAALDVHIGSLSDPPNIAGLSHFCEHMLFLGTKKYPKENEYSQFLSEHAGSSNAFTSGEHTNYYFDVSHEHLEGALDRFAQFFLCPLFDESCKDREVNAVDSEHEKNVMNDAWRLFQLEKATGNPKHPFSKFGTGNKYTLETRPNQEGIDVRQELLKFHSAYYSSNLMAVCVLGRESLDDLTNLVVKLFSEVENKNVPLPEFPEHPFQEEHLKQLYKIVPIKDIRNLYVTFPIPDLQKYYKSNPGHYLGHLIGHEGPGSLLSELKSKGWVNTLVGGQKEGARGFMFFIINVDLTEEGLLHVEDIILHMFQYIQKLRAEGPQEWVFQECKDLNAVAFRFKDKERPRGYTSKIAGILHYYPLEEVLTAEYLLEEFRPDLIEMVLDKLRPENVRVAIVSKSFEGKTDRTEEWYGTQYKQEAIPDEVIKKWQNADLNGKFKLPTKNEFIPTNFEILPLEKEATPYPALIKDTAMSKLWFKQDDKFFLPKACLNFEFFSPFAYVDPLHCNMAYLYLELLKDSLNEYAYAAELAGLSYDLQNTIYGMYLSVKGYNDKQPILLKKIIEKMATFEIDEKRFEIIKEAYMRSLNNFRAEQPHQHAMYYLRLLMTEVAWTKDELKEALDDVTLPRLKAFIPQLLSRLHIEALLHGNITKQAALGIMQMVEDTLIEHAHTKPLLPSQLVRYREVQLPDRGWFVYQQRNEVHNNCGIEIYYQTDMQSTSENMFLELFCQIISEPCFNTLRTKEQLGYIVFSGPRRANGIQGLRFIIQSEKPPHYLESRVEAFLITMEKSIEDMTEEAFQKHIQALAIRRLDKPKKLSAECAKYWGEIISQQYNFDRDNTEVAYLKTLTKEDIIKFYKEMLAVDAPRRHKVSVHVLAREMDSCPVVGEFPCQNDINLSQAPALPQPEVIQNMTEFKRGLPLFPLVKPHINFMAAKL
CRFR2-BP antag: blocks CRF-induced signaling of the CRF-BP/CRF-R2 complex | HEK293 CRF-R2/CRF-BP, CRF-induced calcium fluorescence | inhibition, % at 11.8 µM | 350,000 compounds, 0.59% hits;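 active = inhibition of the ligand-induced calcium signal above about 50% at the single tested concentration, limit read from the data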
CRFR2-BP ag: agonists of human CRF-binding protein/CRF-R2 receptor complex. 350,000 compounds, 0.46% hits. activation, % at 13.2 µM. HEK293 CRF-R2/CRF-BP, calcium dye fluorescence (FLIPR); percent of saturating CRF peptide response;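 active = activation of at least 50%, plus an integration ratio under a set limit after plate pattern correction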;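 also: plate controls were neutral control wells without compound for no effect and CRF at EC100 for full effect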
Myeloid diff MLP: compounds promoting myeloid differentiation | ER-HoxA9 myeloid progenitors, lysozyme-GFP differentiation, flow cytometry | calls only at 10 µM | 360,000 compounds, 1% hits | AID 624256;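 active = normalized GFP-positive differentiation at or above the plate's own cutoff, the solvent-only control mean plus 3 SD; inconclusive = no clear call, values can overlap the other calls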;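 also: cells exposed to compound for four days before flow analysis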
TPT1 inhibitor: inhibitors of Candida albicans tRNA 2'-phosphotransferase TPT1 | recombinant caTPT1, FP RNA substrate dephosphorylation | inhibition, % at 5 µM | 300,000 compounds, 0.81% hits | AID 1962;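 active = inhibition above the mean of all tested compounds plus 3 SD, set per screening campaign, cut at about 24% in these data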;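 also: plate controls were DMSO alone for no effect and ferristatin control at 100 nM for full effect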
IDE cell activ: boosts human insulin-degrading enzyme activity in HEK cells; 340,000 compounds, 0.073% hits; FAbeta-B cleavage, fluorescence polarization; 0% vehicle, 100% cell-free pure enzyme wells; P14735; AID 493087; activation, % at 5.96 µM;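 active = activation above the mean of all tested compounds plus 3 SD, set per screening campaign, cut at about 17% in these data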
Myeloid diff: myeloid differentiation induction. AID 651706. 2,300 compounds, 2% hits. shares compounds with Myeloid diff MLP. ER-HoxA9 myeloid progenitors, GFP/Mac1 double-positive flow. calls only;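 active = share of green or green-and-red cells above 9 and 9% in run 1 or 4 and 3% in run 2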
GFP autofluor: flagged as fluorescent in myeloid differentiation counter-screen | AID 651707 | ER-HoxA9 myeloid progenitors, no estrogen, GFP autofluorescence flow cytometry; vehicle wells 0%, positive control 100% | 2,300 compounds, 7.4% hits | shares compounds with Myeloid diff MLP | fluorescence response, % (no concentration beside the values);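 active = over 5% cells positive for green fluorescent reporter, or over 2% positive for both it and APC stain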;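 also: range taken on the double positive population between DMSO and positive control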
Starred values were filed as active, the others as inactive; i = inactive; ? = inconclusive; . = not tested or not shown; + = active, no number; ! = not confirmed by another sample. Hits are enriched below; roughly 2.6% of the tested compounds scored in any of these assays.

SMILES | IDE cell inh | CRFR2-BP antag | CRFR2-BP ag | Myeloid diff MLP | TPT1 inhibitor | IDE cell activ | Myeloid diff | GFP autofluor
CCc1ccccc1N(CC(=O)N1CCN(c2ccccc2)CC1)S(C)(=O)=O | 2.3 | 8.8 | -1.3 | i | -3.1 | 1.2 | . | .
O=C(Nc1cccc(Cl)c1)c1cccc(Oc2ccc([N+](=O)[O-])cc2Cl)c1 | 1.5 | -6.2 | -0.2 | i | -1.2 | 4.3 | . | .
CCCCc1c(-c2cccc(OC)c2)ncn1CCc1ccccc1OC | . | . | . | + | . | . | i | 0.0
COc1ccc(NC(=O)Nc2ccc3c(c2)CC(=O)N([C@H](C)CO)C[C@H](C)[C@H](CN(C)Cc2ccc(C(=O)O)cc2)O3)cc1 | -1.1 | -3.8 | 0.6 | i | . | -0.5 | . | .
COc1ccc(NC(=O)C2CCN(S(=O)(=O)c3cccnc3)CC2)cc1Cl | 0.4 | 5.0 | -3.6 | i | 0.9 | 8.0 | . | .
CCc1c(N)nc(N)nc1Nc1ccc(C)c(C)c1 | . | -21.0 | 1.3 | i | . | 1.2 | i | 0.9
CC(C)n1nc(C(=O)NNC(=O)c2ccc(OC(F)F)cc2)c2ccccc2c1=O | -1.0 | -4.1 | -0.4 | i | . | 1.6 | . | .
CCCc1nc2cc(C)c(Br)c(C)n2c1Cc1ccc(OC)cc1C | . | . | . | i | . | . | . | .
Cc1ccc(NC2=CC(=O)C(=O)c3ccccc32)c(C)c1 | -3.0 | 15.1 | 0.3 | + | . | 6.5 | i | 3.1*
COCCN(C(=O)CSc1n[nH]c(-c2ccc(OC)cc2)n1)c1c(N)n(Cc2ccccc2)c(=O)[nH]c1=O | 5.0 | -1.3 | 0.6 | + | 6.9 | 4.4 | i | 0.0
CC12C=CC3(O1)C(C(=O)N(c1cccnc1)C3C(=O)NC1CCCCC1)C2C(=O)Nc1ccccc1 (stereo not given) | 4.4 | 7.3 | 1.3 | i | 0.4 | 2.7 | . | .
O=C(Nc1cccc(NC(=O)c2ccc(Br)o2)n1)c1ccc(Br)o1 | 3.8 | 25.6 | -1.7 | i | 2.9 | -8.5 | . | .
Cc1ccc(C(=O)Nc2nc(-c3ccccn3)cs2)s1 | 5.5 | -4.0 | 0.6 | i | . | -3.1 | . | .
CCOc1ccc(S(=O)(=O)N2CCN(Cc3ccco3)CC2)cc1 | 2.7 | -6.8 | -0.5 | i | 0.7 | 0.6 | . | .
CC(C(=O)N1CCc2ccccc2C1)N1C(=O)c2ccccc2C1=O (stereo not given) | 0.1 | 6.9 | 0.8 | + | -3.9 | 0.1 | i | 0.4
C[C@]12C=CC(=O)C=C1CC[C@H]1[C@@H]3C[C@@H](O)[C@](O)(C(=O)CO)[C@@]3(C)C[C@H](O)[C@@]12F | -3.1 | 9.0 | -1.6 | i | -3.8 | -3.5 | i | 0.0
Nc1cc(Nc2ccccc2)ccn1 | 3.4 | -2.6 | 0.3 | + | . | 2.7 | i | 2.4
O=C(O)c1ccc(/C=C2\SC(=S)N(NC(=O)c3ccccc3)C2=O)cc1 | -0.9 | 1.6 | -1.7 | i | 11.3 | -0.2 | . | .
CCN(CC)C(=O)CSc1nc(-c2cccs2)cc(-c2cccs2)c1C#N | 3.5 | -8.0 | 0.3 | i | -1.3 | 5.4 | . | .
Cn1c(SCC(=O)c2ccccc2)nc2cccnc21 | 0.1 | 10.7 | 3.0 | i | -0.6 | -4.2 | . | .
COC(=O)c1cccc(NC(=O)/C=C/c2ccc([N+](=O)[O-])cc2)c1 | 3.6 | -19.5 | 1.0 | i | 22.4 | -2.6 | . | .
CCOC(=O)c1cnn(-c2cc(C)c3ccccc3n2)c1N | -0.1 | -20.5 | 3.5 | + | -2.2 | 3.4 | i | 0.7
COc1cc(C(O)c2nc(-c3csc4ccccc34)cs2)ccc1F (stereo not given) | . | . | . | i | . | . | . | .
COc1c(C)cc(C(O)c2ncc(-c3ccc(C(F)(F)F)cc3)[nH]2)cc1C (stereo not given) | . | . | . | i | . | . | . | .
O=C(NCC1CCCO1)C(c1ccc(F)cc1)N(C(=O)Cn1nnc(-c2ccc(F)cc2)n1)c1cccc(O)c1 (stereo not given) | -0.1 | 1.0 | 0.1 | i | -5.7 | 4.8 | i | 0.0
SMILES | IDE cell inh | CRFR2-BP antag | CRFR2-BP ag | Myeloid diff MLP | TPT1 inhibitor | IDE cell activ | Myeloid diff | GFP autofluor
O=C(CN1C(=O)NC2(CCCC2)C1=O)Nc1cc(S(=O)(=O)N2CCOCC2)ccc1OCC(F)(F)F | -1.4 | -1.3 | 0.1 | i | -2.9 | 5.1 | . | .
C[C@@H]1CN([C@@H](C)CO)C(=O)c2cccc(NS(C)(=O)=O)c2O[C@H]1CN(C)Cc1ccc(Oc2ccccc2)cc1 | 2.7 | 3.9 | -2.4 | i | . | -0.2 | i | 0.0
Cc1ccc(S(=O)(=O)N2CCN(C(=O)COC(=O)CNC(=O)c3ccccc3F)CC2)c(C)c1 | . | 6.1 | -0.6 | i | . | 5.1 | . | .
CCCc1cc(=O)[nH]c(SCC(=O)Nc2ccccc2C#N)n1 | -0.4 | 1.5 | -1.0 | i | 3.1 | -3.1 | i | 0.0
CCOc1ccc(NC(=O)c2cc3ccccc3cc2O)cc1 | 2.1 | 2.0 | 7.0 | i | -7.5 | 4.2 | . | .
CN1c2ccccc2Oc2nnc(Cl)cc21 | 4.5 | -3.9 | -1.8 | i | 3.0 | 2.5 | . | .
CCC(C)c1c(O)nc(SCC(=O)N2CCOCC2)[nH]c1=O (stereo not given) | -1.6 | -9.6 | 1.3 | i | 3.9 | 6.7 | i | 0.0
COc1ccccc1CN(C(=O)Cc1cccs1)C(C(=O)NC1CCCC1)c1ccncc1 (stereo not given) | 1.4 | -20.9 | -2.9 | i | 8.5 | 4.7 | i | 0.0
CCN(C(=O)COC(=O)CCc1ccccc1)c1ccccc1 | 0.8 | 2.5 | 0.6 | i | 2.4 | 3.1 | . | .
COc1ccc(C2=NN(C(=O)CSc3nnc(-c4ccccc4F)o3)C(c3ccco3)C2)cc1 (stereo not given) | -1.5 | -9.4 | 0.1 | i | 3.4 | 4.4 | i | 0.0
O=C(CN1CCN(c2ccc(F)cc2)CC1)Nc1cc(C(F)(F)F)ccc1Cl | -2.0 | -8.9 | -0.2 | i | -1.0 | -0.1 | i | 0.7
O=C(N/N=C/c1ccncc1)c1cc([N+](=O)[O-])cc([N+](=O)[O-])c1O | 5.0 | -9.0 | 0.3 | i | -1.2 | 3.2 | i | 0.3
C/C(=N\NC(=O)c1c(C)nc2ccccn12)c1ccccc1F | 5.8 | 9.2 | -1.7 | i | -2.8 | -5.0 | . | .
CCO[C@@H]1OC(C(=O)NCc2ccccc2)=C[C@H](c2csc3ccccc23)[C@H]1CCCO | -0.8 | -11.7 | 0.7 | i | -0.1 | -4.0 | i | 0.0
Fc1ccc2nc(C3CCCCN3Cc3nc(CC4CC4)no3)[nH]c2c1 (stereo not given) | -2.4 | 1.9 | 1.0 | i | -0.2 | 3.0 | i | 0.2

Screens: PubChem, several laboratories
